Data published in the supplement of paper PMC11732987, “Enantioselective OTUD7B fragment discovery through chemoproteomics screening and high-throughput optimisation” (Communications Chemistry, 2025).

Legend:
Test in all cases: log2 ratio of Biotin-Ahx-Ub-VS probe labelling (fragment/DMSO); higher = less target engagement (more negative = stronger competition), active = hit call of the paper (q ≤ 0.05, log2 ratio ≤ -1)
Conditions in all cases: compound concentration: 200 uM; treatment time: 3 h
USP42 = target: T1, USP42 (UniProt Q9H9J4)
T1 sequence (whole entry): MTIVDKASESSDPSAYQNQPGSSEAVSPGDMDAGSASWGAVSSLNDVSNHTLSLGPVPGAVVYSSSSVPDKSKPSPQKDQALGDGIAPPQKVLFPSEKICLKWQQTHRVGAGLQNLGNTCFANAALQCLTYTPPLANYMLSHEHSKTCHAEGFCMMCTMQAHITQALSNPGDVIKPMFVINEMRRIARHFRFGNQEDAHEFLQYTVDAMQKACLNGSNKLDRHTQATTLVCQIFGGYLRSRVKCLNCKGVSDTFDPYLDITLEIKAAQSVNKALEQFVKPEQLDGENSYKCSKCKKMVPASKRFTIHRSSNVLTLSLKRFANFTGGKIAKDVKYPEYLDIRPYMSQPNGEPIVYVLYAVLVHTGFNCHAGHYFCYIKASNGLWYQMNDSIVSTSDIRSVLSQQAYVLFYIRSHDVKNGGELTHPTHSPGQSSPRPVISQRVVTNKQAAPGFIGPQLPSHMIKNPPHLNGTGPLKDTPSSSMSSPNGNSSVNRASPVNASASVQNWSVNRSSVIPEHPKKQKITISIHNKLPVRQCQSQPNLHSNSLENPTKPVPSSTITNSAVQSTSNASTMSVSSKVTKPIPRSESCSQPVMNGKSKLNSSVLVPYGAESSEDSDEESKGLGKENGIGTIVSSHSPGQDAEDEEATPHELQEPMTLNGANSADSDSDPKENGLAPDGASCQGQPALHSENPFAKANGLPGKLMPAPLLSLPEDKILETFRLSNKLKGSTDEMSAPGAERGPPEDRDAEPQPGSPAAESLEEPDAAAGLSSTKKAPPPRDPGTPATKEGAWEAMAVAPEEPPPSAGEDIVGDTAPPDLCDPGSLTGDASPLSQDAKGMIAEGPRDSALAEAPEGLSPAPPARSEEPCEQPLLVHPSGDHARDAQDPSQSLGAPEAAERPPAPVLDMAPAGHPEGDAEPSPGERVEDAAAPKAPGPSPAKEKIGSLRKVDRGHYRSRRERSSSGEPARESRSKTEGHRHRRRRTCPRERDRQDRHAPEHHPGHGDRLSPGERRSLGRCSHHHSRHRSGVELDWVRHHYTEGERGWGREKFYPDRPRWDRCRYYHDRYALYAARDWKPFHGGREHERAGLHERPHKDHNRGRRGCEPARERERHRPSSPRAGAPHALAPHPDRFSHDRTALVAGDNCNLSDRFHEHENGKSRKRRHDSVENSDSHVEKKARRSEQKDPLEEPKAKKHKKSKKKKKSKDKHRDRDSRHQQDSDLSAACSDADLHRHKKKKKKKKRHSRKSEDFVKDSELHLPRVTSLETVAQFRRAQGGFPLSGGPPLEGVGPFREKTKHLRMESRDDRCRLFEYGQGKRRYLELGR
Outline: (§1)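 Fragment (200 µM) or vehicle was incubated for 3 h with triplicate HEK293T lysate samples of 495 µg, which were then treated with Biotin-Ahx-Ub-VS at 0.5 µM final for 1 h. Labelled DUBs were enriched on NeutrAvidin, digested with LysC and trypsin, and analysed by diaPASEF LC-MS/MS. Values are average log2 fragment/vehicle ratios from an unpaired t-test on global-median-normalised Spectronaut label-free quantities, using proteins with ≥2 unique peptides.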

USP46 = USP46 (UniProt P62068)
Outline: as §1

USP47 = target: T2, USP47 (UniProt Q96K76)
T2 sequence (whole entry): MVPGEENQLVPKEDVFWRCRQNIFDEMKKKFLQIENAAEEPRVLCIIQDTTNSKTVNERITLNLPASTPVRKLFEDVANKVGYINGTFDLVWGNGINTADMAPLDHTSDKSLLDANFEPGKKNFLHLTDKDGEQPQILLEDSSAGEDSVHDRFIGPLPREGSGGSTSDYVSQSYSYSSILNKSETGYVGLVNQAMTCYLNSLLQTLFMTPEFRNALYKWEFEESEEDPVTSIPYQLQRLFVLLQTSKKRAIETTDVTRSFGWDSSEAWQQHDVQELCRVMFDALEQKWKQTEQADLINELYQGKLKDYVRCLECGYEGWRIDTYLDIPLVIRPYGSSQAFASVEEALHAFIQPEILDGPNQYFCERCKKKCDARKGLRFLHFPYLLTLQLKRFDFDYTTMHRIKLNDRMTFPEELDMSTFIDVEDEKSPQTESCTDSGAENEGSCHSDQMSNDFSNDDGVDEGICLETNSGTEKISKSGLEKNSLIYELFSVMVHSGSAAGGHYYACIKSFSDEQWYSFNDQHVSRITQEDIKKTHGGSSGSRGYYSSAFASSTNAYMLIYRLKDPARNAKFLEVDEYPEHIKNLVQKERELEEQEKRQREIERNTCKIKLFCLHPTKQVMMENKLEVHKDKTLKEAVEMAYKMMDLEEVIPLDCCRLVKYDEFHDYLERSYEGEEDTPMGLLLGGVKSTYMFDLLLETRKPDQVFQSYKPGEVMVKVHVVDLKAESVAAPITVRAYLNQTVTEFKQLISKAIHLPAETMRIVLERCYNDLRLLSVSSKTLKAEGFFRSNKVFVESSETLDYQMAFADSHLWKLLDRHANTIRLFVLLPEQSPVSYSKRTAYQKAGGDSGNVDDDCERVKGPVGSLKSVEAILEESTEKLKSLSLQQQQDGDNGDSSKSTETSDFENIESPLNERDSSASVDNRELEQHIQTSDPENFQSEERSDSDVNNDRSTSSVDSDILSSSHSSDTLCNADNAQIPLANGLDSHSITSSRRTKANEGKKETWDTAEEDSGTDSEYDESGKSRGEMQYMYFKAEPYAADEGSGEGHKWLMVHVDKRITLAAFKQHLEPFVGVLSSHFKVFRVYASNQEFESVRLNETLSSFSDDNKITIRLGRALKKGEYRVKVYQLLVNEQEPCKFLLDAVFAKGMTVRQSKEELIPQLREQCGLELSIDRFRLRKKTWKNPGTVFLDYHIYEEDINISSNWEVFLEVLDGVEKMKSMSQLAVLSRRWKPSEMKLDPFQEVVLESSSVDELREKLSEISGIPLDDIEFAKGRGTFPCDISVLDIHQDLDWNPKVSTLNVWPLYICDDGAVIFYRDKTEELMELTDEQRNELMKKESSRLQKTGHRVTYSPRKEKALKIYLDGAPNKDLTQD
Outline: as §1

USP48 = target: T3, USP48 (UniProt Q86UV5)
T3 sequence (whole entry): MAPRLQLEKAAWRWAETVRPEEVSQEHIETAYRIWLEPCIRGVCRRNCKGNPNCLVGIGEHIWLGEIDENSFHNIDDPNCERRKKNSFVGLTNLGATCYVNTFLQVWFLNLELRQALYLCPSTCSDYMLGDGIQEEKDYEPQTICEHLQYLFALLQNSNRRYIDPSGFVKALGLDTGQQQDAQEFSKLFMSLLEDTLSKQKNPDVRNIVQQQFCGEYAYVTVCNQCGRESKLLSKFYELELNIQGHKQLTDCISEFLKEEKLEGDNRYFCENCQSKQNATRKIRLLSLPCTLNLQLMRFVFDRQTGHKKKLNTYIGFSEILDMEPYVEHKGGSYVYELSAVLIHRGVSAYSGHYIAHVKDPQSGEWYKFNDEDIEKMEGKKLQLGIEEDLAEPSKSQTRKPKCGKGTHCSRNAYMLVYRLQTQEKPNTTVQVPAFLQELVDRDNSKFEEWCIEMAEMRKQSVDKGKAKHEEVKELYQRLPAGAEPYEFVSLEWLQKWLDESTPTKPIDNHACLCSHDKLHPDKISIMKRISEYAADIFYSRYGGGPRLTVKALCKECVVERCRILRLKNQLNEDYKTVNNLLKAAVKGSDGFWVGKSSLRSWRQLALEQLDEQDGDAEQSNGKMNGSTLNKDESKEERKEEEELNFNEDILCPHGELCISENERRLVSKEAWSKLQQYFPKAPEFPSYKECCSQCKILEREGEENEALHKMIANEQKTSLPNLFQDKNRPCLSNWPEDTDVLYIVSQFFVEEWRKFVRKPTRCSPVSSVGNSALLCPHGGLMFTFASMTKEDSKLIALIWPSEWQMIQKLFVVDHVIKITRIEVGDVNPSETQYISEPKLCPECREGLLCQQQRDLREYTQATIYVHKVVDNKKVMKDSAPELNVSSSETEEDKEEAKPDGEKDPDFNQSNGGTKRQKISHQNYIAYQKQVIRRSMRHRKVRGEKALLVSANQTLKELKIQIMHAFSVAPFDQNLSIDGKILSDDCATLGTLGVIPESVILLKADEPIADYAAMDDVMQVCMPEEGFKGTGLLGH
Outline: as §1

USP5 = target: T4, USP5 (UniProt P45974)
T4 sequence (whole entry): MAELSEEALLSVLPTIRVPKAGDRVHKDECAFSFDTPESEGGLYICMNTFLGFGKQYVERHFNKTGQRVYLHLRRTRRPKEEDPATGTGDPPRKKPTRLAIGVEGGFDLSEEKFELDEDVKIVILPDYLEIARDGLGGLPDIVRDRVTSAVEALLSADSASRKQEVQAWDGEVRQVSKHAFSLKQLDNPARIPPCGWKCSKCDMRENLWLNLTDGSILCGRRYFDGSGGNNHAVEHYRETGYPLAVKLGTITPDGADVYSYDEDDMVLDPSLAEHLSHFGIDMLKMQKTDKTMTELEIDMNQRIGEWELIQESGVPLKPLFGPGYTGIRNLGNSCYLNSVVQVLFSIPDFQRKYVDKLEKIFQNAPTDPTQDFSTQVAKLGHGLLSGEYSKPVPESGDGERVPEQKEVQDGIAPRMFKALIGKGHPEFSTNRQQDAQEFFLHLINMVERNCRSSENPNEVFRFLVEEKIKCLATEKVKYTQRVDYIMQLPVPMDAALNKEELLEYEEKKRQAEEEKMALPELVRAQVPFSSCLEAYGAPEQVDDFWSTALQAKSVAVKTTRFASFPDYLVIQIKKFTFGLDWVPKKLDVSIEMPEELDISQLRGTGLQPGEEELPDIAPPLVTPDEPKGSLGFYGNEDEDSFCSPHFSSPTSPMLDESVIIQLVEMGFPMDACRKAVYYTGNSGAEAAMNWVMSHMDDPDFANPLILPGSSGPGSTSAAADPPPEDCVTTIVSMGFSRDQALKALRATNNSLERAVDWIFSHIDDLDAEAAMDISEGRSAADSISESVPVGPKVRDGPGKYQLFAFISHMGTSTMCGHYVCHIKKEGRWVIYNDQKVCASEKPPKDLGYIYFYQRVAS
Outline: as §1

USP54 = USP54 (UniProt Q70EL1)
Outline: as §1

USP7 = USP7 (UniProt Q93009)
Outline: as §1

USP8 = target: T5, USP8 (UniProt P40818)
T5 sequence (whole entry): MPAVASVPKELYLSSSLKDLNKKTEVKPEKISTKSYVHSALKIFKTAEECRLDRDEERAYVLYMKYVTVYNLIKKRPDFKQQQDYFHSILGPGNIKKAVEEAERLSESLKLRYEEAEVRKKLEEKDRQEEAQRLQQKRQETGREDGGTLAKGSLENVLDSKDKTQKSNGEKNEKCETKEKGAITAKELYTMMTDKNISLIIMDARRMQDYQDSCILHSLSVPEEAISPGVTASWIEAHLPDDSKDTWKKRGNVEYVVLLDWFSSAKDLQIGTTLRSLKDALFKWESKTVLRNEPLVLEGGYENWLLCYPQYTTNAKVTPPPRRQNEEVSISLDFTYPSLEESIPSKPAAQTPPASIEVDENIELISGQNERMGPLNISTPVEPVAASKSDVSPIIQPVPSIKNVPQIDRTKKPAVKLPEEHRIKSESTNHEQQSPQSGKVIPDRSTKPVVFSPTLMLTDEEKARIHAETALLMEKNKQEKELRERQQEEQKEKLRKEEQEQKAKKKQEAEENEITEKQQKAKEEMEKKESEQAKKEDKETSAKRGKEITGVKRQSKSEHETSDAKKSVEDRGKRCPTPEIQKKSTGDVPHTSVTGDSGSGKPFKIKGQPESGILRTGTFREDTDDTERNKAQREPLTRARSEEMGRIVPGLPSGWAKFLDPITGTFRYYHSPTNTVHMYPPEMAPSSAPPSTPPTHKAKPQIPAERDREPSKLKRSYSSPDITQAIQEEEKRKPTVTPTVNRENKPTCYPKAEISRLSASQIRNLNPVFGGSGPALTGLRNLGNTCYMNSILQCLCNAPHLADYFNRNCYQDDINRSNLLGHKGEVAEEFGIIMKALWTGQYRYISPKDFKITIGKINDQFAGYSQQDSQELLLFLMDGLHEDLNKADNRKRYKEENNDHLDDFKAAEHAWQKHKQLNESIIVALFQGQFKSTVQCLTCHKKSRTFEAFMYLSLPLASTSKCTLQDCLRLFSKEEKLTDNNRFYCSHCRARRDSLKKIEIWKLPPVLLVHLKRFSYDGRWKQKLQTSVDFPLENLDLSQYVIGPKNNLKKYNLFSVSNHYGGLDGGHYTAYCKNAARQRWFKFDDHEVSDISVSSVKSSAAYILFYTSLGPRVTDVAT
Outline: as §1

USP9X = USP9X (UniProt Q93008)
Outline: as §1

UniProt O00487 = target: UniProt O00487
Outline: as §1

Measured: log2 ratio of Biotin-Ahx-Ub-VS probe labelling

Chain of USP9X (Q93008 whole entry): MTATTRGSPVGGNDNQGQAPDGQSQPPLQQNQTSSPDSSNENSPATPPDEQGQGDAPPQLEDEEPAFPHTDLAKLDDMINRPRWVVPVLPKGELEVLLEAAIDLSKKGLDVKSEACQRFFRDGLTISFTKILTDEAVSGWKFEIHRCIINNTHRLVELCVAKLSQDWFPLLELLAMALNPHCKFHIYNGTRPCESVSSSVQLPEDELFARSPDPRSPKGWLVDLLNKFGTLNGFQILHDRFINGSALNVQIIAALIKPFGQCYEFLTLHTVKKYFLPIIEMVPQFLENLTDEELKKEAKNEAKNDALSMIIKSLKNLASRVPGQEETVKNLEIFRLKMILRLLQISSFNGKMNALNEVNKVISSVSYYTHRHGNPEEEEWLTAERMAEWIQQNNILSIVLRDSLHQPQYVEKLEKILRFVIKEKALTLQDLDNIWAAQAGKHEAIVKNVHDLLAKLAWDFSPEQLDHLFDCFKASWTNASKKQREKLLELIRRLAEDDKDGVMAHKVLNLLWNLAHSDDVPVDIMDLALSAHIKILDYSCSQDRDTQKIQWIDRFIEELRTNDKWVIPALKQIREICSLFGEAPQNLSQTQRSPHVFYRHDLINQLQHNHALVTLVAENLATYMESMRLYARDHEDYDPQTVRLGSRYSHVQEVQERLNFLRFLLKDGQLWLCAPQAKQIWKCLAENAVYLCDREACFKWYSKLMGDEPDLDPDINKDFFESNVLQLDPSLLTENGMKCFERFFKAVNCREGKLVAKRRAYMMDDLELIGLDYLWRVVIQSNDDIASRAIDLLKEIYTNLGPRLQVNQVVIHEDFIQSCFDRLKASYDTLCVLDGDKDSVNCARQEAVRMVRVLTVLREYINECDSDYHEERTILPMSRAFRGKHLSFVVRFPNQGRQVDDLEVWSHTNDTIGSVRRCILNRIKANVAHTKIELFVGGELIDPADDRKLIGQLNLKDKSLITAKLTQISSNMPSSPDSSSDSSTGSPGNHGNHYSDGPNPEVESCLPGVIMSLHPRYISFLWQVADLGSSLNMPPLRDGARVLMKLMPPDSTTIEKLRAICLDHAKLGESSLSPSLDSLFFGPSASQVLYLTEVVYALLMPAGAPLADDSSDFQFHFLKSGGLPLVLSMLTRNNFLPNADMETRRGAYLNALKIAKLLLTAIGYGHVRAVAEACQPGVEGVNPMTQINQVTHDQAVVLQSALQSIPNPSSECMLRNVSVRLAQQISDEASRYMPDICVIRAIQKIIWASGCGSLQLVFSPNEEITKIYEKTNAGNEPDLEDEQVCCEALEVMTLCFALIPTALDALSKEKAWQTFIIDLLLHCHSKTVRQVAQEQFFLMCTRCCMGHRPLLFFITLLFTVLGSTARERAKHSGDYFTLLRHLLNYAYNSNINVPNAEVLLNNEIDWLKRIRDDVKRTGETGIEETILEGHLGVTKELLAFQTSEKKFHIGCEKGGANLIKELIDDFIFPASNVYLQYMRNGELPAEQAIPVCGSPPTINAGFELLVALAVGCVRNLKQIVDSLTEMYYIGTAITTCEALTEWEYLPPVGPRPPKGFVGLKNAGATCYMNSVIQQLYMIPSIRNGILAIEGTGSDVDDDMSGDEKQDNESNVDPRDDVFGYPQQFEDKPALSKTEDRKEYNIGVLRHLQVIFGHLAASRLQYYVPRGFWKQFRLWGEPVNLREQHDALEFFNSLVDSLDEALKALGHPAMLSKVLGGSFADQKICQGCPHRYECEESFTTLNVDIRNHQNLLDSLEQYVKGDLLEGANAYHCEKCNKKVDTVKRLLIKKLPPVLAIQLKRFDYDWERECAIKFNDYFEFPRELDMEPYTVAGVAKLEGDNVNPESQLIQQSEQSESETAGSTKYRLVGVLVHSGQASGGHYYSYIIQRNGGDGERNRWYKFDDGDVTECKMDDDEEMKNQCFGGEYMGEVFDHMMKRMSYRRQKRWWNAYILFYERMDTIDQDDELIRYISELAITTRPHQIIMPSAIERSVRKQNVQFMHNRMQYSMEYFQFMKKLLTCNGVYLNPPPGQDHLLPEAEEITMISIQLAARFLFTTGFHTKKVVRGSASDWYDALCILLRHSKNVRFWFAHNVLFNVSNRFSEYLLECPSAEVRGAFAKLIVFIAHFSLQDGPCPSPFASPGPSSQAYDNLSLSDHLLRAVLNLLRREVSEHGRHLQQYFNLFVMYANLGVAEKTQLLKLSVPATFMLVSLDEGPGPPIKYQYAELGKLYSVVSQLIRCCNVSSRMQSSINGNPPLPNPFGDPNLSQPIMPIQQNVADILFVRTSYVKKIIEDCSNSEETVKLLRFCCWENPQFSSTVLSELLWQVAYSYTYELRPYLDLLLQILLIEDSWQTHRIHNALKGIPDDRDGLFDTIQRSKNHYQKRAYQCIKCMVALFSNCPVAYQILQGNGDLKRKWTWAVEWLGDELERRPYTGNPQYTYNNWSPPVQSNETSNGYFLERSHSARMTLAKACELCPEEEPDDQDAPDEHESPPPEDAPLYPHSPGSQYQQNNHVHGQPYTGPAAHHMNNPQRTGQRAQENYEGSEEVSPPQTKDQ
Chain of USP46 (P62068 whole entry): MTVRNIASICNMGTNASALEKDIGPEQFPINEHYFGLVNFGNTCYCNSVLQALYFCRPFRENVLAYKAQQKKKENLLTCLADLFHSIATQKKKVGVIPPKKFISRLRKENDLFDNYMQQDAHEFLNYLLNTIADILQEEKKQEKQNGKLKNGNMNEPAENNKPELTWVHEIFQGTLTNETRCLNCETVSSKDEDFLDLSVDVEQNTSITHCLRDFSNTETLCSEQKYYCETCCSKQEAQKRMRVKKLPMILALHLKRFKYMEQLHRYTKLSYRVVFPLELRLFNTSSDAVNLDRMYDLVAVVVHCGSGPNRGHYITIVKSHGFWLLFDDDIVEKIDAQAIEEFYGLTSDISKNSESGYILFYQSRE
Chain of UniProt O00487 (O00487 whole entry): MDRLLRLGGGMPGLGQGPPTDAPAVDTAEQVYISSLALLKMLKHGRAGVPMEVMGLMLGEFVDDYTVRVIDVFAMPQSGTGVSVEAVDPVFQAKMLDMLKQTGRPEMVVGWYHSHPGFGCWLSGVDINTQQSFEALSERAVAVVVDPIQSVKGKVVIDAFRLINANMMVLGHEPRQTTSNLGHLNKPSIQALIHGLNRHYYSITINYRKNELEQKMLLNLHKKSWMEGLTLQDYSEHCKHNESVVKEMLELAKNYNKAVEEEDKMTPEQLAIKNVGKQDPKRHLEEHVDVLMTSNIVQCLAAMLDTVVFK
Chain of USP54 (Q70EL1 whole entry): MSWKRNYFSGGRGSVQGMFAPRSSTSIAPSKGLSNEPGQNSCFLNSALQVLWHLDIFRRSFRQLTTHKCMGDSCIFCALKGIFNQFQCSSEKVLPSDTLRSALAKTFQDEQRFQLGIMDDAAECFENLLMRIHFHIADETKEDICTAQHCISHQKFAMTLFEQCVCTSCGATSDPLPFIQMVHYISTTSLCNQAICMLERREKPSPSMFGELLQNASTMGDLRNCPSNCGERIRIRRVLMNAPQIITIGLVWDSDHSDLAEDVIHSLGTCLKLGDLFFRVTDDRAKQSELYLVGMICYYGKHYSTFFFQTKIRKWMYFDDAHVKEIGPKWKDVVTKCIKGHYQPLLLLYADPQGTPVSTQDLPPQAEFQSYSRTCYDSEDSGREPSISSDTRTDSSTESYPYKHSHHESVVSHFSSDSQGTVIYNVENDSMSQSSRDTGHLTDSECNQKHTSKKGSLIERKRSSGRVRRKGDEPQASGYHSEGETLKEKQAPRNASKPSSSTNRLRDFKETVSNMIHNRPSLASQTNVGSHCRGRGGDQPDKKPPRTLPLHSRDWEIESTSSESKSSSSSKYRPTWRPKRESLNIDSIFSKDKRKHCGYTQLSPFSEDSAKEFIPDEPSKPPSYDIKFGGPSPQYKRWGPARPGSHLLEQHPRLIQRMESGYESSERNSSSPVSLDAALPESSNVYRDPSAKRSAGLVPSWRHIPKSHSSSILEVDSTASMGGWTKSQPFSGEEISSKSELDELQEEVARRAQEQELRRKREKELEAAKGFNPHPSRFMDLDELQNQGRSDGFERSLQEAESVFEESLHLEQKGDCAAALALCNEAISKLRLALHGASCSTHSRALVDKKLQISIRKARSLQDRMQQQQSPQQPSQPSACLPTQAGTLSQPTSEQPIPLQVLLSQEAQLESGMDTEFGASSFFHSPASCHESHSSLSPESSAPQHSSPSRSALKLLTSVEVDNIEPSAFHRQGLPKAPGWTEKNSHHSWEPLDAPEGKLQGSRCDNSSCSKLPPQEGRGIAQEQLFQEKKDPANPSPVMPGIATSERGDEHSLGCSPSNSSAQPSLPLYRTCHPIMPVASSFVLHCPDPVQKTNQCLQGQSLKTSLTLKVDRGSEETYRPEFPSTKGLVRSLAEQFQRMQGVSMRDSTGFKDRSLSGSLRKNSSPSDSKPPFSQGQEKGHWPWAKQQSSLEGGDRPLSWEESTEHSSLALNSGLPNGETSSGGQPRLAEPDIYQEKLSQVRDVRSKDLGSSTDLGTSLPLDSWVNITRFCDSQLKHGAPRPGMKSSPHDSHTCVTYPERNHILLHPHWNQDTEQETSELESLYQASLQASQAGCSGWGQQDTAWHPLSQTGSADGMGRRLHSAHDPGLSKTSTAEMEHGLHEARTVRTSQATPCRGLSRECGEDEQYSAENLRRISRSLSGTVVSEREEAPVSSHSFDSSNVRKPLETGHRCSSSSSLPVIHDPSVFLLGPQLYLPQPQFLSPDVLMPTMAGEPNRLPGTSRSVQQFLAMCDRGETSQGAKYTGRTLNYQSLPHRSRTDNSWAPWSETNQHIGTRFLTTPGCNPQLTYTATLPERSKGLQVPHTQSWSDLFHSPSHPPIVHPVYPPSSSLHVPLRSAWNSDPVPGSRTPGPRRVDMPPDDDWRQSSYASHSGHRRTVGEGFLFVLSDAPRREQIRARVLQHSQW

Cc1ccc(CC(NC(=O)CCl)c2ccccn2)cc1.Cl (stereo not given)
inactive: USP42 -0.109 | USP46 0.168 | USP47 0.0361 | USP48 0.0528 | USP5 -0.125 | USP54 0.195 | USP7 -0.0773 | USP8 0.0199 | USP9X 0.139 | UniProt O00487 0.244
